In paper PMC8384837, “Expanding the binding specificity for RNA recognition by a PUF domain” one finds binding signal data, which are given here for 7 sequences.

Where a chain is given by its changes, count along the chain named.

Holding throughout (experiment): yeast three-hybrid, YBZ-1, SC-Leu-His + 0.5 mM 3-AT, 4 days
Common to all, as to conditions: tags: N-Gal4 AD-HA kept; label: inside an RPR1-promoter hybrid RNA with tandem MS2 sites; ssRNA

In one test the target is T1, PUM1 PUF domain R6-SFM (Homo sapiens, UniProt Q14671 828-1176, N1043S;Y1044F;Q1047M).
T1 sequence: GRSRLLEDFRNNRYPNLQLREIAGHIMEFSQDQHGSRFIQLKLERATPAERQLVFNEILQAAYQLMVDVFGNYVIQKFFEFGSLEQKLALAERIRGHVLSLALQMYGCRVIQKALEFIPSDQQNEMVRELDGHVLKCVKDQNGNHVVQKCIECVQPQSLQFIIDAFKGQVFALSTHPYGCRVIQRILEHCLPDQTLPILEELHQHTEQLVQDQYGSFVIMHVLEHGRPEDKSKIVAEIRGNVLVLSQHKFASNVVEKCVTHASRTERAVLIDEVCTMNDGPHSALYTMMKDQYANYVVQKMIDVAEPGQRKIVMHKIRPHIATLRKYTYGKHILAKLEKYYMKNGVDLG
An outline of the steps:
(§1)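 Sequencing with Illumina followed PCR amplification of the repeat regions from transformants grown four days on SC-Leu (input) or SC-Leu-His + 0.5 mM 3-AT (selection). The transformants were strain YBZ-1 with a LexA–MS2 coat fusion and a HIS3 reporter, carrying Pumilio-1 PUF domain libraries and matching RNA elements. The interaction score is the log change in variant frequency from input to selection, computed in log2 with a pseudocount of 1 for absent variants.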

The target of the next test is T2, PUM1 PUF domain R6-GFS (Homo sapiens, UniProt Q14671 828-1176, N1043G;Y1044F;Q1047S).
T2 sequence: T1 sequence with S216G, M220S
An outline of the steps:
as §1

For the next test, the target named is PUM1 PUF domain R7-RVS (Homo sapiens, UniProt Q14671 828-1176, S1079R;N1080V;E1083S). An outline of the steps:
as §1

A further test concerns the target PUM1 PUF domain R5-RVC (Homo sapiens, UniProt Q14671 828-1176, C1007R;R1008V;Q1011C). An outline of the steps:
as §1

In a further test the target is PUM1 PUF domain R5-KQM (Homo sapiens, UniProt Q14671 828-1176, C1007K;R1008Q;Q1011M). An outline of the steps: as §1
The target in the next test is PUM1 PUF domain R5-KGN (Homo sapiens, UniProt Q14671 828-1176, C1007K;R1008G;Q1011N). In short, it runs like this: as §1
The target of a further test is PUM1 PUF domain R2-EPW (Homo sapiens, UniProt Q14671 828-1176, N899E;Y900P;Q903W). In short, it runs like this:
as §1

Another test concerns the target PUM1 PUF domain R3-RAW (Homo sapiens, UniProt Q14671 828-1176, C935R;R936A;Q939W). An outline of the steps:
as §1

For the sequence “GGCUAGAACUAGUGGAUCCCCCGGCGCCCGGCGGCUCGAGCCCGGGUAAGUGUAAAUAGUCUGCAUGCCGCCGGGCGCCAUGCCUGCAGGUCGACUCUAGAAAACAUG”, the results for the binding signal in the test with PUM1 PUF domain R6-SFM and with PUM1 PUF domain R6-GFS were 2.95 log2 enrichment (interaction score) and 2.76 log2 enrichment (interaction score), respectively.

Regarding “GGCUAGAACUAGUGGAUCCCCCGGCGCCCGGCGGCUCGAGCCCGGGUAAGUUUAAAUAGUCUGCAUGCCGCCGGGCGCCAUGCCUGCAGGUCGACUCUAGAAAACAUG”, the binding signal with PUM1 PUF domain R7-RVS was 3.16 log2 enrichment (interaction score).

In the case of “GGCUAGAACUAGUGGAUCCCCCGGCGCCCGGCGGCUCGAGCCCGGGUAAGUGUCAAUAGUCUGCAUGCCGCCGGGCGCCAUGCCUGCAGGUCGACUCUAGAAAACAUG”, the binding signal with PUM1 PUF domain R5-RVC was 2.54 log2 enrichment (interaction score).

Turning to “GGCUAGAACUAGUGGAUCCCCCGGCGCCCGGCGGCUCGAGCCCGGGUAAGUGUUAAUAGUCUGCAUGCCGCCGGGCGCCAUGCCUGCAGGUCGACUCUAGAAAACAUG”, the binding signal was 4.71 log2 enrichment (interaction score) with PUM1 PUF domain R5-KQM and 3.75 log2 enrichment (interaction score) with PUM1 PUF domain R5-KGN.

In the case of “GGCUAGAACUAGUGGAUCCCCCGGCGCCCGGCGGCUCGAGCCCGGGUAAGUGUAAAGAGUCUGCAUGCCGCCGGGCGCCAUGCCUGCAGGUCGACUCUAGAAAACAUG”, the binding signal with PUM1 PUF domain R2-EPW is 3.25 log2 enrichment (interaction score).

Consider “GGCUAGAACUAGUGGAUCCCCCGGCGCCCGGCGGCUCGAGCCCGGGUAAGUGUAAGUAGUCUGCAUGCCGCCGGGCGCCAUGCCUGCAGGUCGACUCUAGAAAACAUG”, for which the binding signal in the test with PUM1 PUF domain R3-RAW was 1.15 log2 enrichment (interaction score).

Turning to “GGCUAGAACUAGUGGAUCCCCCGGCGCCCGGCGGCUCGAGCCCGGGUAAGUGUAAUUAGUCUGCAUGCCGCCGGGCGCCAUGCCUGCAGGUCGACUCUAGAAAACAUG”, the binding signal with PUM1 PUF domain R3-RAW was 4.11 log2 enrichment (interaction score).
